Measurements reported in PubChem BioAssay (NCI).
This is part of a sample that, as a whole, favours compounds with a hit. Of some 83,000 tested, about 20% had one in any assay.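 Values shown are percent growth following 48 h exposure of cells in 96-well plates to a single concentration of compound; below 10 was considered active.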 Active and inactive are the calls of the source.

What was measured:
Assay in all cases: NCI-60 one-dose screen, 48 h (100 = growth as untreated, 0 = no growth, -100 = all killed)
NCI-H23 lung = details: 10 µM unless noted
786-0 renal = details: 10 µM unless noted
DU-145 prostate = details: 10 µM unless noted
MDA-MB-231 breast = details: 10 µM unless noted
SF-268 CNS = details: 10 µM unless noted
SF-539 CNS = details: 10 µM unless noted
M14 melanoma = details: 10 µM unless noted
HCT-15 colon = details: 10 µM
UACC-62 melanoma = details: 10 µM unless noted
LOX IMVI melanoma = details: 10 µM unless noted
SK-MEL-28 melanoma = details: 10 µM unless noted
ACHN renal = details: 10 µM unless noted
OVCAR-3 ovarian = details: 10 µM unless noted
NCI/ADR-RES ovarian = details: 10 µM unless noted
T-47D breast = details: 10 µM unless noted
MDA-MB-435 melanoma = details: 10 µM unless noted
SW-620 colon = details: 10 µM unless noted
MCF7 breast = details: 10 µM unless noted
KM12 colon = details: 10 µM unless noted
OVCAR-5 ovarian = details: 10 µM unless noted

Measured: growth

CCC(C)/C=C(C)/C=C/C(=O)c1c(O)c(-c2ccc(O)cc2)c[nH]c1=O (configuration not stated)
inactive: NCI-H23 lung 64.6% | 786-0 renal 49.7% | DU-145 prostate 24.8% | MDA-MB-231 breast 70% | SF-268 CNS 33.3% | SF-539 CNS 61.7% | M14 melanoma 79.1% | HCT-15 colon 38.8% | UACC-62 melanoma 48.8% | LOX IMVI melanoma 40.2% | SK-MEL-28 melanoma 91% | ACHN renal 50.5% | OVCAR-3 ovarian 40.7% | NCI/ADR-RES ovarian 33.5% | T-47D breast 48.6% | MDA-MB-435 melanoma 24.2% | SW-620 colon 39.6% | MCF7 breast 18.6% | KM12 colon 40.6%

CCCCOC(=O)c1ccccc1C(=O)O.CCCCOC(=O)c1ccccc1C(=O)O.[Cu+2]
inactive: NCI-H23 lung 107% | 786-0 renal 106% | DU-145 prostate 113% | MDA-MB-231 breast 124% | SF-268 CNS 120% | SF-539 CNS 111% | M14 melanoma 101% | HCT-15 colon 112% | UACC-62 melanoma 111% | LOX IMVI melanoma 89.4% | SK-MEL-28 melanoma 111% | ACHN renal 112% | OVCAR-5 ovarian 126% | OVCAR-3 ovarian 110% | NCI/ADR-RES ovarian 111% | T-47D breast 104% | MDA-MB-435 melanoma 105% | SW-620 colon 98.8% | MCF7 breast 98.3% | KM12 colon 105%

COc1cc(CNCCc2ccc(Cl)cc2)cc(OC)c1O
active: MDA-MB-435 melanoma -4.7%
inactive: NCI-H23 lung 67% | 786-0 renal 78.3% | DU-145 prostate 91% | MDA-MB-231 breast 72.2% | SF-268 CNS 73% | SF-539 CNS 68.7% | M14 melanoma 64.8% | HCT-15 colon 54.8% | UACC-62 melanoma 61.2% | LOX IMVI melanoma 70.7% | SK-MEL-28 melanoma 69.9% | ACHN renal 75.6% | OVCAR-5 ovarian 86.7% | OVCAR-3 ovarian 61% | NCI/ADR-RES ovarian 44.8% | T-47D breast 61.7% | SW-620 colon 64.1% | MCF7 breast 63.7% | KM12 colon 65.7%

COc1ccc(CN2CCN(Cc3ccccc3)CC2)c(O)c1
inactive: NCI-H23 lung 94.8% | 786-0 renal 95% | DU-145 prostate 97.4% | MDA-MB-231 breast 104% | SF-268 CNS 100% | SF-539 CNS 117% | M14 melanoma 89.5% | HCT-15 colon 99.2% | UACC-62 melanoma 96.2% | LOX IMVI melanoma 92.1% | SK-MEL-28 melanoma 115% | ACHN renal 87.5% | OVCAR-5 ovarian 101% | OVCAR-3 ovarian 81.1% | NCI/ADR-RES ovarian 83.4% | T-47D breast 84.7% | MDA-MB-435 melanoma 103% | SW-620 colon 98.5% | MCF7 breast 99.7% | KM12 colon 100%

CC(=O)O[C@H]1CCC2C3CCC4=C/C(=N/O)CCC4(C)C3CCC21C (some centres not stated)
inactive: NCI-H23 lung 90% | 786-0 renal 76.9% | DU-145 prostate 93.1% | MDA-MB-231 breast 110% | SF-268 CNS 75.9% | SF-539 CNS 87.6% | M14 melanoma 79.9% | HCT-15 colon 72.3% | UACC-62 melanoma 91.4% | LOX IMVI melanoma 93% | SK-MEL-28 melanoma 103% | ACHN renal 108% | OVCAR-5 ovarian 99.5% | OVCAR-3 ovarian 107% | NCI/ADR-RES ovarian 70.8% | T-47D breast 95.6% | MDA-MB-435 melanoma 20.3% | SW-620 colon 74.4% | MCF7 breast 110% | KM12 colon 78%

COc1ccc(NP2(=O)OCC(C)(N)CO2)cc1 (configuration not stated)
inactive: NCI-H23 lung 92% | 786-0 renal 101% | DU-145 prostate 102% | MDA-MB-231 breast 106% | SF-268 CNS 96.2% | SF-539 CNS 100% | M14 melanoma 101% | HCT-15 colon 89.3% | UACC-62 melanoma 99.9% | LOX IMVI melanoma 89.4% | SK-MEL-28 melanoma 114% | ACHN renal 96.6% | OVCAR-5 ovarian 102% | OVCAR-3 ovarian 107% | NCI/ADR-RES ovarian 98.2% | T-47D breast 78.5% | MDA-MB-435 melanoma 108% | SW-620 colon 105% | MCF7 breast 99.6% | KM12 colon 91.8%

CCC[CH2][Sn]([CH2]CCC)([CH2]CCC)[O]C(=O)c1ccc(Cl)cc1Cl
active: NCI-H23 lung -65.5% | 786-0 renal -91.7% | DU-145 prostate -98% | MDA-MB-231 breast -88.2% | SF-268 CNS -95.5% | SF-539 CNS -91.7% | M14 melanoma -85.8% | HCT-15 colon -82.9% | UACC-62 melanoma -95.4% | LOX IMVI melanoma -70.3% | ACHN renal -100% | OVCAR-5 ovarian -95.1% | OVCAR-3 ovarian -98.3% | NCI/ADR-RES ovarian -68.6% | T-47D breast -58.3% | MDA-MB-435 melanoma -85.4% | SW-620 colon -71.7% | KM12 colon -92.4%

OC1CCCCC1N1CCC(c2ccccc2)CC1 (configuration not stated)
inactive: NCI-H23 lung 100% | 786-0 renal 93.1% | DU-145 prostate 112% | MDA-MB-231 breast 119% | SF-268 CNS 106% | SF-539 CNS 119% | M14 melanoma 106% | HCT-15 colon 110% | UACC-62 melanoma 115% | LOX IMVI melanoma 99.4% | SK-MEL-28 melanoma 103% | ACHN renal 109% | OVCAR-5 ovarian 107% | OVCAR-3 ovarian 106% | NCI/ADR-RES ovarian 99.7% | T-47D breast 96.8% | MDA-MB-435 melanoma 100% | SW-620 colon 99.3% | MCF7 breast 94.1% | KM12 colon 104%
